# From PubChem BioAssay (Tox21)
# Several values for one entry are separate records, joined by “and”; a condition that tells them apart may be missing. Equal entries are not always repeated. Records with an inconclusive call do not appear. Entries that show only a call come without a potency. Activity calls are given as the source filed them. Unless noted, calls follow the shape of the dose curve; as a rule, active = well fitted curve in the direction sought with a large enough effect in the repeat runs; inconclusive = weak or mixed curves; inactive = no such curve, though single readings can be large; an effect the other way counts as inactive or inconclusive.
# Key:
# [1] = qHTS assay for small molecule agonists of the p53 signaling pathway - cell viability (AID 651633; calls by dose curve; also: nearly all actives have a fitted effect of over 30% in size; also: potency is read from the fitted curve at half-maximal effect); details: p53RE-bla HCT-116 viability, ATP luminescence, 16 h; series mostly up to 83.3 µM
# Procedure, shortened: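 Viability counter-read: CellTiter-Glo luminescence (30 min, room temperature) in the same p53RE-bla plates. These plates had been exposed to compounds for 16 h at 37 C.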
# [2] = qHTS assay for small molecules that induce genotoxicity in human embryonic kidney cells expressing luciferase-tagged ATAD5 - cell viability (AID 651634; calls by dose curve; also: nearly all actives have a fitted effect of over 25% in size); details: HEK293T ATAD5-luc cells viability, CellTiter-Fluor, 15.5 h; series mostly up to 83.3 µM
# Procedure, shortened: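 15.5 hr compound or vehicle exposure of HEK293T cells expressing luciferase-tagged ATAD5 at 37C; live-cell protease activity is read by fluorescence after 30 min of CellTiter-Fluor.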
# [3] = qHTS assay for small molecule disruptors of the mitochondrial membrane potential - cell viability (AID 720634; calls by dose curve;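 also: human HepG2 liver cancer cells; nearly all actives have a fitted effect of over 20% in size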); details: HepG2 viability, ATP luminescence (CellTiter-Glo), 1 h; series mostly up to 83.2 µM
# Procedure, shortened: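 In this qHTS format, HepG2 cells plated overnight were pinned with compound, incubated 1 hr, and assayed for ATP luminescence with CellTiter-Glo after m-MPI dye addition.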
# [4] = qHTS assay for small molecule disruptors of the mitochondrial membrane potential (AID 720635); details: HepG2 mitochondrial membrane potential, Mito-MPS dye ratio; series mostly up to 83.2 µM; also: potency is read from the fitted curve at half-maximal effect
# Procedure, shortened: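 Mitochondrial membrane potential tracked with Mito-MPS dye, red aggregates (ex 540/em 590 nm) against green monomers (ex 490/em 535 nm). Compound treatment 1 hr at 37C, dye 30 min in HepG2.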
# [5] = qHTS assay to test for compound auto fluorescence at 590 nm (red) in HepG2 cells (AID 720674); details: HepG2 autofluorescence, red 540/590 nm, 1 h; series mostly up to 91.3 µM
# Procedure, shortened: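 Red autofluorescence (Ex/Em 540/590 nm, Rose Bengal sodium equivalents) was measured in HepG2 cells, 2,000 per well in MEM plus 10% FBS, plated overnight at 37 C. Readings were taken 1 hr after adding 23 nL compound or DMSO, at 37 C and 5% CO2.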
# [6] = qHTS assay to test for compound auto fluorescence at 535 nm (green) in HepG2 cells (AID 720675); details: green autofluorescence 485/535 nm, 1 h; series mostly up to 91.3 µM
# [7] = qHTS assay to test for compound auto fluorescence at 460 nm (blue) in HEK293 cells (AID 720678); details: blue autofluorescence 405/460 nm; series mostly up to 91.3 µM
# Procedure, shortened: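 Triamterene serves as the blue fluorophore standard. Compound signal at 405/460 nm is read in HEK293 wells (2,000 cells, 10% dialyzed FBS) after overnight treatment at 37C.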
# [8] = qHTS assay to test for compound auto fluorescence at 590 nm (red) in HEK293 cells (AID 720679); details: red autofluorescence 540/590 nm; series mostly up to 91.3 µM
# Procedure, shortened: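 We plated HEK293 cells in 10% dialyzed FBS medium, let them adhere for 4-5 hr, then added 23 nL compound. Overnight at 37C and 5% CO2 preceded fluorescence measurement at 540/590nm.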
# [9] = qHTS assay to test for compound auto fluorescence at 460 nm (blue) in HEK293 cell free culture (AID 720681); details: cell-free medium, autofluorescence 405/460 nm (blue); series mostly up to 91.3 µM
# Procedure, shortened: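 Blue fluorescence (Ex 405/Em 460 nm, triamterene-equivalent) was read immediately after pin transfer of compound or DMSO into medium (DMEM, 10% FBS) without cells.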
# [10] = qHTS assay to test for compound auto fluorescence at 535 nm (green) in HEK293 cell free culture (AID 720682); details: cell-free medium, green autofluorescence 485/535 nm, active compounds read high; series mostly up to 91.3 µM
# Procedure, shortened: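 Intrinsic compound fluorescence is measured in culture medium containing 10% FBS, with excitation at 485 nm and detection at 535 nm, referenced to fluorescein.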
# [11] = qHTS assay to test for compound auto fluorescence at 590 nm (red) in HEK293 cell free culture (AID 720683); details: cell-free medium autofluorescence, Ex540/Em590 red; series mostly up to 91.3 µM
# Procedure, shortened: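 Red-channel autofluorescence of compounds in culture medium (DMEM, 10% FBS), no cells, measured at 540/590 nm. Rose Bengal sodium is the reference fluorophore for equivalence.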
# [12] = qHTS assay to test for compound auto fluorescence at 590 nm (red) in HepG2 cell free culture (AID 720684); details: cell-free medium autofluorescence, red 540/590 nm; series mostly up to 91.3 µM
# Procedure, shortened: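 No cells present: MEM + 10% FBS only. Compound pinned in, red label read (540/590 nm). Activity = fluorescence equivalent to Rose Bengal sodium.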
# [13] = qHTS assay to test for compound auto fluorescence at 460 nm (blue) in HepG2 cell free culture (AID 720685); details: Cell-free culture medium, blue autofluorescence 405/460 nm; series mostly up to 91.3 µM
# Procedure, shortened: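 Cell-free plates of MEM plus 10% FBS received 23 nL compound or DMSO vehicle; blue-channel (405/460 nm) intensity scored against triamterene as reference fluorophore.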
# [14] = qHTS assay to test for compound auto fluorescence at 535 nm (green) in HepG2 cell free culture (AID 720686); details: Cell-free medium, green autofluorescence 485/535 nm; series mostly up to 91.3 µM
# [15] = qHTS assay to test for compound auto fluorescence at 460 nm (blue) in HepG2 cells (AID 720687); details: autofluorescence 405/460 nm, 1 h; series mostly up to 91.3 µM
# Procedure, shortened: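 Blue-channel autofluorescence (Ex/Em 405/460 nm, triamterene-equivalent) was measured after 1 hr compound exposure at 37 C, 5% CO2. Cells were HepG2, plated overnight at 37 C in MEM plus 10% FBS.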
# [16] = qHTS assay for small molecules that induce genotoxicity in human embryonic kidney cells expressing luciferase-tagged ATAD5 (AID 651632); details: HEK293T ATAD5-luciferase induction, 16 h; series mostly up to 83.3 µM; also: nearly all actives have a fitted effect of over 15% in size
# Procedure, shortened: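 Concentration-response screen for ATAD5 upregulation in HEK293T luciferase reporter cells; 16 hr treatment at 37C, then luminescence after 30 min with Amplite at room temperature.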
# [17] = qHTS assay to test for compound auto fluorescence at 535 nm (green) in HEK293 cells (AID 720680); details: green autofluorescence 485/535 nm; series mostly up to 91.3 µM
# [18] = target: Glucocorticoid receptor (Homo sapiens) (UniProt P04150); test: qHTS assay to identify small molecule agonists of the glucocorticoid receptor (GR) signaling pathway (AID 720691; active = well fitted activation curve with a large enough effect in the signal ratio in the repeat runs, not every such curve was filed as active; the % refers to the signal ratio); details: GR-bla HeLa, beta-lactamase reporter ratio, 18 h; series mostly up to 62.4 µM
# Procedure, shortened: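 Measures GR pathway activation through a GRE-beta-lactamase reporter stably integrated in HeLa cells, with 18 h compound treatment at 37 C and fluorescence detection using a FRET substrate.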
# [19] = target: Glucocorticoid receptor (Homo sapiens) (UniProt P04150); test: qHTS assay to identify small molecule antagonists of the glucocorticoid receptor (GR) signaling pathway (AID 720692; active = well fitted inhibition curve with a large enough effect in the signal ratio in the repeat runs, not every such curve was filed as active; the % refers to the signal ratio); details: GR-bla HeLa, beta-lactamase FRET ratio, dexamethasone-stimulated, 18 h; series mostly up to 58.5 µM
# Procedure, shortened: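 Tox21 10K library screened in concentration-response for blockade of dexamethasone (5 nM final)-induced GRE-bla reporter activity in HeLa cells; 18 h treatment, fluorescence read.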
# Chain of Glucocorticoid receptor (Homo sapiens) (P04150 whole entry, looked up): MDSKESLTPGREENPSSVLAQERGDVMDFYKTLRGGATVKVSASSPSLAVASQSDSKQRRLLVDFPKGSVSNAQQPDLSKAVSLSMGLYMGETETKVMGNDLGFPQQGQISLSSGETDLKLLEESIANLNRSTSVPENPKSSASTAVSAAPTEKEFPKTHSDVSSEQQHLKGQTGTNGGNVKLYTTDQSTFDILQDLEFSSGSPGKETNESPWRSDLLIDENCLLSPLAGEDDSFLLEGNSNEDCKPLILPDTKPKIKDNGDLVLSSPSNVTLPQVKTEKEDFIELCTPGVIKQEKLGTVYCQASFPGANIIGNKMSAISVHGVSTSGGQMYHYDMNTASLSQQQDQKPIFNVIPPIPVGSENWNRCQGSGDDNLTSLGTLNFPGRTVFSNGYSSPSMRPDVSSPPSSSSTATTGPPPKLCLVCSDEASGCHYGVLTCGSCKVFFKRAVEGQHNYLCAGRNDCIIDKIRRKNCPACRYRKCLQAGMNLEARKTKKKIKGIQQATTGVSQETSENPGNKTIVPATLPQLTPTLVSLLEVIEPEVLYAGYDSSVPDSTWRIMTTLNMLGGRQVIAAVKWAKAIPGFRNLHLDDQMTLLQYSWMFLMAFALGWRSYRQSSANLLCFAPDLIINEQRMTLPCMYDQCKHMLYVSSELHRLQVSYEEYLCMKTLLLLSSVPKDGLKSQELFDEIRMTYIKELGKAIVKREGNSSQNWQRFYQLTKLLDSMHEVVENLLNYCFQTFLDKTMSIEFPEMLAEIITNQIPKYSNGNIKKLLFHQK
Structure (SMILES),Potency [1],Potency [2],Potency [3],Potency [4],outcome [5],outcome [6],outcome [7],outcome [8],outcome [9],outcome [10],outcome [11],outcome [12],outcome [13],outcome [14],outcome [15],outcome [16],outcome [17],Potency [18],Potency [19]
O=C(O)C(Br)(Br)Br,inactive,inactive,inactive,inactive,inactive,inactive,inactive,inactive,inactive,inactive,inactive,inactive,inactive,inactive,inactive,–,–,–,–
N[C@@H](Cc1ccc(Oc2cc(I)c(O)c(I)c2)c(I)c1)C(=O)O,inactive,–,inactive,inactive,inactive,inactive,inactive,inactive,–,inactive,inactive,inactive,inactive,inactive,inactive,inactive,inactive,–,–
CN(C)C1CCCCC1,inactive,inactive,inactive,–,inactive,inactive,inactive,inactive,inactive,inactive,inactive,–,inactive,inactive,inactive,–,–,inactive,inactive
O=c1[nH]c2ccccc2o1,–,–,inactive,inactive,–,inactive,inactive,inactive,inactive,inactive,–,inactive,inactive,inactive,inactive,inactive,inactive,inactive,–
CC[C@@H](CO)NC(=O)[C@@H]1C=C2c3cccc4c3c(cn4C)C[C@H]2N(C)C1,inactive,inactive,inactive,–,inactive,inactive,–,inactive,–,inactive,inactive,inactive,inactive,inactive,inactive,–,inactive,–,–
ClC1=C(Cl)C2(Cl)C(CBr)CC1(Cl)C2(Cl)Cl (configuration not stated),26.6 µM (active) and 61.1 µM (active),–,inactive,27.3 µM (active),inactive,inactive,–,inactive,inactive,–,–,inactive,inactive,inactive,inactive,inactive,inactive,inactive,inactive
NNCc1ccccc1,inactive,inactive,inactive,24.8 µM (active),inactive,inactive,–,inactive,–,inactive,inactive,inactive,inactive,inactive,inactive,–,inactive,inactive,–
